# Test results taken from the supplement of paper PMC8728848.
# The entries come from a sample that favours the strongest signals as a whole.
# B1: GS7807E-bfa-538-23-538 (Bacteroides fragilis) (protein)
# chain: TDSFESFNTNEAGFDNDSKKQDFNYYGIPLGIIQQGIYFNYDWGSGKNWPFQTMQNLGADLFSGYVHDFNPFNEGKNNSTYYMMDGWNGSTWDNTYGYIMPEVQKSETINEKDNIGFFGITKILKVELMHRLSDLYGPIVYTQFGSKTGSTPDTQQEAYKAFFNDLDTGIAKIREYQKANPDIESFAKFDILMPQGKRTFSEWIRFANSLRLRLAVRIAMADSKLAVAEAQKALTDEEGLLEGNDEVVAVSTSSGYTNPFGEINKAWGEVFMNANMESLLVGYEDPRMEKYFDKATGSDATSLIDYKGTYKGIRQGTGFSHKNYNGHSKSTITQQTDAVLMTPAEVWFLRAEAALRGWSSESVKDCYEKGVKASFAQWGAAGAEAYLESDRKPSDYVDAFKAANNVKAVNTLTPKWDDAAGNEDKLGRIITQKWLAMFPEGGEAWAEQRRTGYPRLFPVLVNQSEGTVDTNLGPRRLNFFVGIKTTNPEQYTQLVNALGGIDNCGTRLWWDTGRNF
# Experiments:
# Test in all cases: glycan array binding signal (z-score within array); higher = stronger binding
# Conditions in all cases: glycan notation: IUPAC condensed, linker removed
# Glc(a1-4)Glc = target: Glc(a1-4)Glc
# How it was run: (§1)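 Arrays were curated from the Consortium for Functional Glycomics database, 3228 in total, and kept only where the protein sequence was available. Binding is expressed as a within-array Z-score. This score was averaged across arrays of the same protein sequence at different concentrations or buffers and across linkers, and negative values can be read as non-binding.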
# GlcA(b1-3)GlcNAc = target: GlcA(b1-3)GlcNAc
# How it was run: as §1
# [1] = target: GlcNAc(a1-4)Gal(b1-4)GalNAc
# How it was run: as §1
# [2] = target: GlcNAc(a1-4)Gal(b1-4)GlcNAc(b1-3)Gal(b1-4)GlcNAc
# How it was run: as §1
# [3] = target: GlcNAc(b1-3)Gal(b1-4)GlcNAc(b1-3)Gal(b1-4)GlcNAc(b1-3)Gal(b1-4)GlcNAc(b1-2)Man(a1-3)[GlcNAc(b1-3)Gal(b1-4)GlcNAc(b1-3)Gal(b1-4)GlcNAc(b1-3)Gal(b1-4)GlcNAc(b1-2)Man(a1-6)]Man(b1-4)GlcNAc(b1-4)[Fuc(a1-6)]GlcNAc
# How it was run: as §1
# [4] = target: GlcNAc(b1-3)Gal(b1-4)GlcNAc(b1-3)Gal(b1-4)GlcNAc(b1-3)Gal(b1-4)GlcNAc(b1-3)Gal(b1-4)GlcNAc(b1-2)Man(a1-3)[GlcNAc(b1-3)Gal(b1-4)GlcNAc(b1-3)Gal(b1-4)GlcNAc(b1-3)Gal(b1-4)GlcNAc(b1-3)Gal(b1-4)GlcNAc(b1-2)Man(a1-6)]Man(b1-4)GlcNAc(b1-4)[Fuc(a1-6)]GlcNAc
# How it was run: as §1
# [5] = target: GlcNAc6S(b1-3)Gal(b1-4)GlcNAc
# How it was run: as §1
# [6] = target: Man(a1-3)[Man(a1-6)]Man(a1-6)[Man(a1-3)]Man(b1-4)GlcNAc(b1-4)GlcNAc
# How it was run: as §1
# [7] = target: Man(a1-3)[Man(a1-6)]Man(b1-4)GlcNAc(b1-4)GlcNAc
# How it was run: as §1
# [8] = target: Neu5Ac(a2-3)Gal(b1-3)GalNAc6S
# How it was run: as §1
# [9] = target: Neu5Ac(a2-3)Gal(b1-4)GlcNAc(b1-2)Man
# How it was run: as §1
# [10] = target: Neu5Ac(a2-3)Gal(b1-4)GlcNAc(b1-2)[Neu5Ac(a2-3)Gal(b1-4)GlcNAc(b1-4)]Man(a1-3)[GlcNAc(b1-4)][Neu5Ac(a2-3)Gal(b1-4)GlcNAc(b1-2)[Neu5Ac(a2-3)Gal(b1-4)GlcNAc(b1-6)]Man(a1-6)]Man(b1-4)GlcNAc(b1-4)GlcNAc
# How it was run: as §1
# [11] = target: Neu5Ac(a2-3)Gal(b1-4)GlcNAc(b1-2)[Neu5Ac(a2-3)Gal(b1-4)GlcNAc(b1-6)]Man(a1-6)[Neu5Ac(a2-3)Gal(b1-4)GlcNAc(b1-2)Man(a1-3)]Man(b1-4)GlcNAc(b1-4)GlcNAc
# How it was run: as §1
# [12] = target: Neu5Ac(a2-3)Gal(b1-4)GlcNAc(b1-6)GalNAc
# How it was run: as §1
# [13] = target: Neu5Ac(a2-6)Gal(b1-4)GlcNAc
# How it was run: as §1
# [14] = target: Neu5Ac(a2-6)Gal(b1-4)GlcNAc(b1-2)Man(a1-3)[Neu5Ac(a2-3)Gal(b1-4)GlcNAc(b1-2)Man(a1-6)]Man(b1-4)GlcNAc(b1-4)GlcNAc
# How it was run: as §1
# [15] = target: Neu5Ac(a2-6)Gal(b1-4)GlcNAc(b1-2)Man(a1-6)[Gal(b1-4)GlcNAc(b1-2)Man(a1-3)]Man(b1-4)GlcNAc(b1-4)GlcNAc
# How it was run: as §1
# [16] = target: Neu5Ac(a2-6)Gal(b1-4)GlcNAc(b1-3)Gal(b1-3)GlcNAc
# How it was run: as §1
# [17] = target: Neu5Ac(a2-6)GlcNAc(b1-4)GlcNAc(b1-4)GlcNAc
# How it was run: as §1
# [18] = target: Neu5Ac(a2-8)Neu5Ac(a2-8)Neu5Ac(a2-3)[GalNAc(b1-4)]Gal(b1-4)Glc
# How it was run: as §1
binder,measurement,setting,value
B1,glycan array binding signal (z-score),Glc(a1-4)Glc,-0.685
same,glycan array binding signal (z-score),GlcA(b1-3)GlcNAc,-0.585
same,glycan array binding signal (z-score),[1],-0.527
same,glycan array binding signal (z-score),[2],-0.642
same,glycan array binding signal (z-score),[3],-0.408
same,glycan array binding signal (z-score),[4],-0.491
same,glycan array binding signal (z-score),[5],3.84
same,glycan array binding signal (z-score),[6],3.45
same,glycan array binding signal (z-score),[7],-0.656
same,glycan array binding signal (z-score),[8],-0.669
same,glycan array binding signal (z-score),[9],2.92
same,glycan array binding signal (z-score),[10],-0.734
same,glycan array binding signal (z-score),[11],0.242
same,glycan array binding signal (z-score),[12],0.432
same,glycan array binding signal (z-score),[13],-0.395
same,glycan array binding signal (z-score),[14],-0.678
same,glycan array binding signal (z-score),[15],3.21
same,glycan array binding signal (z-score),[16],-0.187
same,glycan array binding signal (z-score),[17],-0.677
same,glycan array binding signal (z-score),[18],2.93
